# HEK293 cAMP ctrl: counter-screen for TSHR agonists: cAMP increase in parental HEK293. parental HEK293 CNG cAMP sensor, membrane potential fluorescence. Potency, µM (series often up to 57.1 µM), inactives show at the highest dose activation, usual class: activators. 73,000 tested, 2.5% active; also: % of control where 0% means no effect; nearly all actives have a fitted effect of over 55% in size
#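 Counterscreen for endogenous-receptor signalling: CNG-channel HEK 293 cells report cAMP rise by membrane depolarization. After 60 min dye equilibration with 100 uM RO 20-1724, compounds incubated 30 min before bottom-read fluorescence at 590 nm.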
# PK Bst: alters activity of Bacillus stearothermophilus pyruvate kinase; purified pyruvate kinase, luminescence ATP production; ribose 5-phosphate activator present at AC10; Potency, µM; 51,000 tested, 1.2% active; in the data active = potency below about 11 µM; inconclusive = mostly about 12 µM to 25 µM;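 the screen sought inhibitors and activators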;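 also: scaled between full activation by ribose 5 phosphate and full inhibition by luteolin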
# Tau filament bind: tau filament binding; recombinant tau filaments, thioflavin S fluorescence, 15 h; filaments grown with octadecylsulfate alongside compound; Potency, µM (top dose mostly 57.1 µM), for the others: top-dose activity change, negative = inhibition; 71,000 tested, 2% active;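 also: % is scaled to controls: 0 for no effect and ±100 for the full control effect; actives lower thioflavin S fluorescence by blocking filaments or displacing dye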
#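 Thioflavine S fluorescence (ex 450, em 510 nm) reports filaments formed from 1 uM human tau plus 30 uM ODS over 15 h at 37 C (10 mM HEPES pH 7.4, 100 mM NaCl, 5 mM DTT); compounds displacing dye or blocking filaments lower signal.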
# ERK AVP block: inhibitors of vasopressin-stimulated ERK signaling pathway. HEK293-V1b, vasopressin-stimulated pERK AlphaScreen. Potency, µM (doses to about 57.5 µM), inactives show top-dose activity, negative = inhibition, usual class: inhibitors. 72,000 tested, 0.99% active; also: % is scaled to controls: 0 for no effect and ±100 for the full control effect; nearly all actives have a fitted effect of over 55% in size
#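 HEK293 cells stably expressing V1b receptor, preincubated 30 min at 37 °C with compound, then stimulated 5 min with 25 nM vasopressin. Phospho-ERK by AlphaScreen SureFire after 5 h RT; normalized to DMSO and vasopressin; AC50 by Hill fit.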
# Luciferase inh: firefly luciferase inhibition; 72,000 tested, 2.2% active; purified firefly luciferase, luminescence, 8 min; Potency, µM (doses to about 57.1 µM), for inactives: top-dose activity change, negative = inhibition, usual class: inhibitors; P08659; also: % is scaled to controls: 0 for no effect and ±100 for the full control effect; nearly all actives have a fitted effect of over 40% in size
# Target sequence (P08659 whole entry, looked up): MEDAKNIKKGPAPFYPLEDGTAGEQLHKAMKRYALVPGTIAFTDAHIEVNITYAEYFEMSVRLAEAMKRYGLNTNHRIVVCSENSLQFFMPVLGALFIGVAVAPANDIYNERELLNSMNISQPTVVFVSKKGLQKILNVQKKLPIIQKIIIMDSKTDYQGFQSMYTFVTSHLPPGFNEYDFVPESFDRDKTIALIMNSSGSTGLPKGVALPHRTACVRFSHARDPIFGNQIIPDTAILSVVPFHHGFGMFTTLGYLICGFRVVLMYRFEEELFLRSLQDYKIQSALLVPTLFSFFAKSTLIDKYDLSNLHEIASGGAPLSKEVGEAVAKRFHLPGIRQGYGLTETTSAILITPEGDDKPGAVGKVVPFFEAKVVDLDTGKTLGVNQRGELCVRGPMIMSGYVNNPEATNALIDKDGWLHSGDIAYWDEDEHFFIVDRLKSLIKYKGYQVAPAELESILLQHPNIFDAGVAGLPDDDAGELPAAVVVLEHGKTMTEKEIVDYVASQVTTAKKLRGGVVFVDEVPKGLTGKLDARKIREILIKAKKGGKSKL
#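 Titration-based qHTS; buffer 50 mM imidazole pH 7.2, 50 mM KCl, 7 mM MgCl2, 10 uM ATP, 0.01% Tween 20, 0.05% BSA; luciferase/luciferin detector mix added after compound; 8 min, ambient; luminescence.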
# TSHR agonist: TSH receptor (human) agonism; P16473; HEK293-CNG-TSHR cells (CNG channel as cAMP sensor), membrane potential dye, cAMP; 73,000 tested, 0.48% active; Potency, µM (doses to about 57.1 µM), inactives show top-dose activation, usual class: activators; AID 926; active = well fitted activation curve with a large enough effect in the main read-out, with a control signal flat, not every such curve was filed as active; inconclusive = small, poorly fitted or top-dose-only effect, or a change in a side signal; inactive = no such curve, though single readings can be large or run the other way; % of control where 0% means no effect;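 also: the control signal comes from parental cells without the receptor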
#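 cAMP rise detected as CNG-channel membrane depolarization by fluorescent dye (emission 590 nm), 30 min after compound, following 60 min dye loading containing 100 uM RO 20-1724 at room temperature. Cells: TSHR/CNG HEK 293, with parental CNG HEK 293 as control.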
# * = called active by the depositor; ? = inconclusive; . = no result shown; [ ] = another dose, or the depositor's remark. Rows were chosen to be rich in hits. Some 7.2% of all compounds tested hit in one or more screens of this group. Unless noted, calls follow the shape of the dose curve; as a rule, active = well fitted curve in the direction sought with a large enough effect; inconclusive = small, poorly fitted or top-dose-only effect, or another doubt; inactive = no such curve, though single readings can be large; an effect the other way counts as inactive or inconclusive. Potency is read from the fitted curve at half-maximal effect.
SMILES,HEK293 cAMP ctrl,PK Bst,Tau filament bind,ERK AVP block,Luciferase inh,TSHR agonist
CCOC(=O)c1ccc2c(c1)nc(COc1ccccc1C#N)n2CC,15%,>57,-1%,7%,-1%,2%
Cc1ccc(NC(=O)c2ccco2)c(NC(=O)CN2C(=O)c3ccccc3C2=O)c1,2%,>57,-2%,-11%,-1%,6%
Cc1c(/C(O)=C2/C(=O)C(=O)N(CCN3CCOCC3)C2c2cccs2)cnn1-c1ccccc1 (stereo not given),5%,.,19%,1%,13µM*,-2%
COc1cc(-c2noc(-c3ccco3)n2)cc(OC)c1OC,-53%,>57,-7%,-19%,-11%,?
COc1cc(NC(=O)C2CCCO2)c(OC)cc1NC(=O)c1ccccc1 (stereo not given),8%,>57,25µM*,-19%,-4%,22%
COc1ccc(-c2coc3cc(O[C@@H]4O[C@@H](CO)[C@@H](O)[C@@H](O)[C@H]4O)cc(O)c3c2=O)cc1,6%,.,?,.,-1%[11.4 µM],-3%
CC(C)NC1(C(N)=O)CCN(Cc2ccccc2)CC1,-1%[11.4 µM],.,10%[11.4 µM],17%[11.5 µM],3%[11.4 µM],2%[11.4 µM]
COc1ccc(OC)c(C(=O)Cn2nnc3ccccc3c2=O)c1,8%,>57,11%,8%,2%,1%
CC1CCN(C(=O)COC(=O)c2cc3ccccc3cc2O)CC1,0.2µM*,>57,16%,?,-13%,?
CCOC(=O)C1CCN(c2ncnc3c2oc2ccc(Cl)cc23)CC1,25µM*,?,85%,-9%,2%,?
COC(=O)c1ccc(C(NC(=O)OCc2ccccc2)/C(=C/[C@@H](C)C(=O)N(C)C)c2cccnc2)cc1 (stereo not given in full),0%,.,-2%,-4%,.,3%
O=C(c1cccc(F)c1)N1CCC[C@@]2(CCN(c3ccncc3)C2)C1,18%,.,15%,-13%,1%[11.4 µM],4%
CCN(CC)c1ccc(NC(=O)c2ccco2)c(C)c1,-4%,>57,-1%,-5%,-3%,-4%
CNc1ccccc1C(C)(C)c1cc(-c2ccco2)n[nH]1,25%,?,32µM*,-10%,-6%,.
CC[C@H](C)C(=O)O[C@@H]1C[C@H](C)C=C2C=C[C@H](C)[C@@H](CC[C@H]3C[C@@H](O)CC(=O)O3)[C@H]21,8%[25.6 µM],.,2%[25.6 µM],11%[25.7 µM],5%[25.5 µM],-3%[25.6 µM]
CCC(C)C1C(C#N)=C(N)Oc2n[nH]c(C)c21 (stereo not given),15%,.,-2%,.,2%,-7%
Cc1cc(Br)ccc1OCC(=O)N(Cc1nc(-c2ccccc2)no1)C(C)C,10µM*,>57,2%,3%,1%,?
CC[C@H]1C2=C3C(CC[C@H]4C(OC)OC[C@](C)([C@@H]34)N(C(=O)OC(C)(C)C)C2)C(CO)C1CO (stereo not given in full),3%,.,63%,-4%,.,2%
Cc1ccc(C(=O)Oc2ccc3c(c2)ncn3C)cc1,14%,?,7%,-22%,16µM*,-1%
O=C(c1cc(-c2ccccc2)nc2ccccc12)N1CCOCC1,17%,.,-4%,-29%,-7%,.
Cc1cc(C#N)c(C)n1-c1cc(C(F)(F)F)ccc1N1CCOCC1,13µM*,>57,-10%,18%,-1%,?
CCCn1c(NC(=O)C2CCN(S(=O)(=O)c3cccs3)CC2)nc2ccccc21,?,>57,22%,13µM*,0%,?
COC(=O)C(O)C1C(C)(C)C(OC(C)=O)C2CC3=C4CC(=O)OC(c5ccoc5)[C@]4(C)CCC3[C@@]1(C)C2=O (stereo not given in full),.,.,.,17%,.,.
Nc1ncnc2nc[nH]c12.Nc1ncnc2nc[nH]c12.[Cl][Pt]([Cl])([Cl])[Cl],0%[11.4 µM],.,0%[11.4 µM],.,-4%[11.4 µM],-4%[11.4 µM]
CC(C)=CCNc1ncnc2nc[nH]c12,-2%[11.4 µM],.,4%[11.4 µM],-1%[11.5 µM],2%[11.4 µM],-7%[11.4 µM]
Cn1nccc1C(=O)OCC(=O)Nc1nc(-c2ccccc2)cs1,6%,.,-16%,20µM*,-11%,.
CNc1sc(C(=O)c2cccs2)c(N)c1-c1nc2ccccc2s1,-47%,.,5µM*,15%,-13%,?
CCOc1ccc(OCc2cccc(C(=O)N3CCCC3)c2)cc1,12%,?,1%,-9%,13µM*,21%
COc1cc(OC)c(C2N(c3ccc(Cl)cc3)C(=O)C3CCCN32)cc1OC (stereo not given),6%,.,20µM*,?,1%,18%
Cc1cccc(-c2noc(CN(C(=O)c3ccc(Br)o3)C(C)C)n2)c1,?,>57,-10%,-7%,1%,?
